Measurements from PubChem BioAssay (NCI).
Compounds without any hit were thinned out: in the full panel of roughly 83,000, 20% have a hit.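 Growth was measured after 48 h exposure to one concentration of compound in 96-well plates. Values under 10 count as active.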 A number with no mark means an inactive call. Calls of active or inactive are those of the source.

Experiments:
Experiment in all cases: NCI-60 one-dose screen, 48 h (100 = growth as untreated, 0 = no growth, -100 = all killed)
Conditions in all cases: 10 µM unless noted
SK-MEL-2 melanoma = test system: SK-MEL-2 melanoma
EKVX NSCLC = test system: EKVX NSCLC
SN12C renal = test system: SN12C renal
UO-31 renal = test system: UO-31 renal
TK-10 renal = test system: TK-10 renal
ACHN renal = test system: ACHN renal
CAKI-1 renal = test system: CAKI-1 renal
CCRF-CEM leukemia = test system: CCRF-CEM leukemia
MOLT-4 leukemia = test system: MOLT-4 leukemia
SR leukemia = test system: SR leukemia
RPMI-8226 leukemia = test system: RPMI-8226 leukemia
OVCAR-8 ovarian = test system: OVCAR-8 ovarian
OVCAR-5 ovarian = test system: OVCAR-5 ovarian
OVCAR-4 ovarian = test system: OVCAR-4 ovarian
SK-OV-3 ovarian = test system: SK-OV-3 ovarian
OVCAR-3 ovarian = test system: OVCAR-3 ovarian
HS 578T breast = test system: HS 578T breast
NCI/ADR-RES ovarian = test system: NCI/ADR-RES ovarian
IGROV1 ovarian = test system: IGROV1 ovarian

Compound	growth (SK-MEL-2 melanoma) [%]	growth (EKVX NSCLC) [%]	growth (SN12C renal) [%]	growth (UO-31 renal) [%]	growth (TK-10 renal)	growth (ACHN renal)	growth (CAKI-1 renal) [%]	growth (CCRF-CEM leukemia)	growth (MOLT-4 leukemia)	growth (SR leukemia)	growth (RPMI-8226 leukemia)	growth (OVCAR-8 ovarian) [%]	growth (OVCAR-5 ovarian) [%]	growth (OVCAR-4 ovarian) [%]	growth (SK-OV-3 ovarian) [%]	growth (OVCAR-3 ovarian)	growth (HS 578T breast) [%]	growth (NCI/ADR-RES ovarian) [%]	growth (IGROV1 ovarian)
NC(=O)Nc1ccc(-n2cnc3cc(-c4ccc(O)cc4)ccc32)cc1	116	112	94	87.2	121%	92%	95.2	94.5%	84.9%	88.1%	91.5%	97.4	97.5	89	137	108%	109	103	–
Cc1ccc(/C=N/NC(=O)CSc2nc3ccccc3c(=O)n2Cc2ccc(S(N)(=O)=O)cc2)cc1	94	90.8	97.3	80.8	106%	100%	64	87.8%	86.8%	49.4%	95.1%	93.6	95.6	–	103	79.6%	88.5	96.8	96.2%
CCOC(=O)/C(C#N)=C1/NNC(=Nc2cccnc2)S1	107	98.7	98.6	92.1	102%	100%	97.1	106%	106%	118%	107%	92.2	102	100	85.7	101%	96.7	105	–
O=S(=O)(NCCNc1nccc(-c2c(-c3cccc(F)c3)nc3sccn23)n1)c1ccc(Cl)cc1	79.8	66.3	48.7	23.8	88.5%	35.7%	41.1	50.4%	46.8%	40.6%	59.4%	53.6	93.3	63.6	94.9	65.4%	72.5	–	–
CC(=O)c1cc2c(N)c(C(=O)Nc3cccc4ccncc34)sc2nc1C	78	91.5	99.9	88.2	99%	102%	93.1	101%	88.7%	49.8%	103%	108	106	110	93.4	–	91.3	108	101%
CCC(CC)NCC(C)(C)O	110	102	97.9	88.2	109%	102%	89.5	100%	103%	93.4%	107%	99	108	105	110	–	107	106	98%
CC1(C)c2[nH]c3ccccc3c2C[C@]2(C)[C@H]3C(=O)C=C4[C@@H]5C[C@@](C)(C(N)=O)CC[C@]5(C)CC[C@@]4(C)[C@]3(C)CC[C@@H]12	81.8	68.4	72	42.6	70.5%	76.7%	82.8	66.7%	32.6%	45.8%	42.3%	75.1	93.3	54.4	71.3	69.9%	71.4	71.2	–
COc1ccc(N2CCN(c3ccc(NC4=C(Cl)C(=O)c5ncccc5C4=O)cc3)CC2)cc1	71.8	78.8	45.5	46.2	74.8%	67.3%	61.1	24.6%	53.3%	12.9%	35.5%	32.9	84.4	–	75.9	-3.66% (active)	36.3	83	-49.7% (active)
O=C(NCCNc1nccc(-c2c(-c3cccc(F)c3)nc3sccn23)n1)c1ccc(Cl)cc1	62.5	63.2	52.5	28.1	75.4%	34.2%	41.5	58.2%	65.7%	46.5%	62.4%	55.1	88.3	–	80.9	75.7%	74.8	74.3	22.5%
CNC(=O)c1cccc(Cn2nc(C)c(NC(=O)c3ccc(COc4ccc(C(F)(F)F)cc4C)cc3)c2C)n1	50.5	37.5	59.8	50.8	56.2%	54.9%	46.4	60.2%	29.6%	22%	32.7%	35.8	104	–	74	35.1%	87.7	33.4	65.1%
Cc1cccc(NC(=O)Nc2ccc(-c3ccc4c(c3)NC(=O)/C4=C\c3ccc[nH]3)cc2)c1	111	46.5	100	70.3	93.3%	91.1%	82.6	30.1%	53.8%	23.6%	91.4%	105	96.3	73.4	90.5	103%	95.7	93.8	–
CCCCCN1C=C/C(=C\C(=O)n2ccc3ccccc32)c2ccccc21	96.9	69.3	89.9	49.4	110%	93.5%	70.6	94.6%	90%	82.8%	73.7%	93.6	93.7	–	78.5	86.4%	92.2	94.3	65.5%
COC(=O)C1=C(C(=O)ON)[C@@H]2C=C[C@@]1([C@@H](Cc1ccccc1)Nc1ccccc1)O2	94	97.7	81.5	71.1	-23.4% (active)	-95.5% (active)	86	-13.5% (active)	7.55% (active)	8.17% (active)	21.7%	92.8	89	–	107	-79.1% (active)	109	89.8	85.6%
CC(C)(C)CC(C)(C)n1nnnc1C(NC12CC3CC(CC(C3)C1)C2)c1ccccc1 (centres undefined)	95.8	84.9	88.8	81.6	94.9%	95.8%	83.1	83.5%	90%	80.3%	68.8%	96	103	88.4	120	98.1%	99.9	86.1	–
CN1CCN(C(=O)[C@]23CCC(C)(C)C[C@H]2C2=CC[C@@H]4[C@@]5(C)C/C(=C/c6ccncc6)C(=O)C(C)(C)[C@@H]5CC[C@@]4(C)[C@]2(C)CC3)CC1	78.2	80.2	49.9	37.3	77.1%	65.1%	75.4	19.7%	2.92% (active)	7.07% (active)	7.22% (active)	55.3	86.9	57.4	77.6	–	50.4	56.3	74.4%
